PubChem BioAssay (EPA / NIEHS)
“And” between values parts separate entries of the source, which are not always exact repeats. Identical values can stand only once. Some structures have more than one record in an assay (separate samples or runs), and their calls can disagree. The source made the active and inactive calls. How the source made its calls: active means hit-call score of the fitted dose curve at least 0.9, where 1 is the maximum; inactive means score below 0.9.

Legend:
Conditions in all cases: mRNA level, 48 h; actives raise or lower the signal
[1] = read-out: DNA damage-inducible transcript 3 (DDIT3), DDIT3 (gene 1649); test: LTEA_HepaRG_DDIT3: Life Technologies and Expression Analysis (LTEA) Assay for DNA damage-inducible transcript 3 (DDIT3) using HepaRG (AID 2283488)
Method in brief: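 HepaRG cells, 48 h after plating, exposed 48 h in serum-free induction medium to 8 half-log concentrations up to 100 uM in 0.5% DMSO, in duplicate. DDIT3 mRNA measured by TaqMan qRT-PCR, normalized to ACTB, GAPDH and POLR2A. Fitted bidirectionally against DMSO.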

[2] = read-out: Pro-epidermal growth factor (Homo sapiens) (UniProt P01133); test: LTEA_HepaRG_EGF: Life Technologies and Expression Analysis (LTEA) Assay for Epidermal growth factor (EGF) using HepaRG (AID 2283489)
Method in brief: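 Concentration-response mRNA assay: HepaRG cells dosed 48 h (max 100 uM, 0.5% DMSO), EGF measured by qRT-PCR and normalized to ACTB/GAPDH/POLR2A.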

[3] = read-out: Early growth response protein 1 (EGR1) transcription factor, EGR1 (gene 1958); test: LTEA_HepaRG_EGR1: Life Technologies and Expression Analysis (LTEA) Assay for Early growth response protein 1 (EGR1) transcription factor using HepaRG (AID 2283490)
Method in brief: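 Differentiated HepaRG cells in serum-free induction medium exposed 48 hours, duplicate, to 8 half-log concentrations up to 100 uM in 0.5% DMSO. EGR1 mRNA measured by TaqMan qRT-PCR, normalized to ACTB, GAPDH, POLR2A; bidirectional fit versus DMSO.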

[4] = read-out: Ezrin (EZR), EZR (gene 7430); test: LTEA_HepaRG_EZR: Life Technologies and Expression Analysis (LTEA) Assay for Ezrin (EZR) using HepaRG (AID 2283491)
Method in brief: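 Differentiated human HepaRG cells, 48 h after plating, were exposed in serum-free induction medium for 48 hours to eight half-log concentrations up to 100 uM in 0.5% DMSO. EZR mRNA was measured by TaqMan qRT-PCR, normalized to ACTB, GAPDH and POLR2A, and fitted bidirectionally against DMSO.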

[5] = read-out: Cytochrome P450 3A7 (Homo sapiens) (UniProt P24462); test: LTEA_HepaRG_CYP3A7: Life Technologies and Expression Analysis (LTEA) Assay for CYP3A7 using HepaRG (AID 2283492)
Method in brief: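 qRT-PCR of CYP3A7 in HepaRG lysates after 48 h treatment; concentration-response (8 points, max 100 uM) analysed bidirectionally relative to 0.5% DMSO controls.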

CYP3A5 (gene 1577) = test: LTEA_HepaRG_CYP3A5: Life Technologies and Expression Analysis (LTEA) Assay for CYP3A5 using HepaRG (AID 2283493)
Method in brief: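 HepaRG cells, plated 48 h then in serum-free induction medium, dosed in duplicate for 48 h with eight half-log concentrations up to 100 uM in 0.5% DMSO. Gene mRNA by Fluidigm TaqMan qRT-PCR, normalized to ACTB, GAPDH, POLR2A.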

[6] = read-out: Fatty Acid-Binding Protein 1 (FABP1), FABP1 (gene 2168); test: LTEA_HepaRG_FABP1: Life Technologies and Expression Analysis (LTEA) Assay for Fatty Acid-Binding Protein 1 (FABP1) using HepaRG (AID 2283494)
Method in brief: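 Differentiated human HepaRG cells exposed 48 h in serum-free induction medium to eight half-log concentrations up to 100 uM (0.5% DMSO), duplicate. FABP1 mRNA by qRT-PCR, normalised to ACTB, GAPDH, POLR2A; bidirectional fitting against DMSO.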

[7] = read-out: Cytochrome P450 4A22 (Homo sapiens) (UniProt Q5TCH4); test: LTEA_HepaRG_CYP4A22: Life Technologies and Expression Analysis (LTEA) Assay for Cytochrome P450 4A22 (CYP4A22) using HepaRG (AID 2283495)
Method in brief: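 Concentration-response (8 points, max 100 uM, 0.5% DMSO) in human HepaRG liver cells after 48 h exposure. CYP4A22 mRNA by TaqMan qRT-PCR with housekeeping-gene normalization.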

[8] = read-out: Cytochrome P450 7A1 (Homo sapiens) (UniProt P22680); test: LTEA_HepaRG_CYP7A1: Life Technologies and Expression Analysis (LTEA) Assay for Cytochrome P450 7A1 (CYP7A1) using HepaRG (AID 2283496)
Method in brief: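 HepaRG cells plated 48 h, then switched to serum-free induction medium and exposed in duplicate for 48 h to 8-point half-log series from 100 uM in 0.5% DMSO. CYP7A1 mRNA by qRT-PCR (TaqMan), normalized to ACTB/GAPDH/POLR2A; bidirectional fit versus DMSO.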

[9] = read-out: Glutathione S-Transferase (GSTA2), GSTA2 (gene 2939); test: LTEA_HepaRG_GSTA2: Life Technologies and Expression Analysis (LTEA) Assay for Glutathione S-Transferase (GSTA2) using HepaRG (AID 2283497)
Method in brief: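 Differentiated human HepaRG cells were exposed in duplicate for 48 h in serum-free induction medium, 8 points from 100 uM top in half-log steps, 0.5% DMSO. GSTA2 mRNA was measured by TaqMan qRT-PCR, normalized to ACTB, GAPDH and POLR2A; bidirectional fit versus DMSO.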

[10] = read-out: Glutamate-cysteine ligase catalytic (GCLC), GCLC (gene 2729); test: LTEA_HepaRG_GCLC: Life Technologies and Expression Analysis (LTEA) Assay for Glutamate-cysteine ligase catalytic (GCLC) using HepaRG (AID 2283498)
Method in brief: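 Differentiated HepaRG cells exposed 48 h in serum-free induction medium, eight-point half-log series topping at 100 uM in 0.5% DMSO, duplicates. GCLC mRNA by qRT-PCR normalized to ACTB, GAPDH and POLR2A, fitted bidirectionally versus DMSO.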

[11] = read-out: growth arrest and DNA damage 45 (GADD45G), GADD45G (gene 10912); test: LTEA_HepaRG_GADD45G: Life Technologies and Expression Analysis (LTEA) Assay for growth arrest and DNA damage 45 (GADD45G) using HepaRG (AID 2283499)
Method in brief: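 Concentration-response in HepaRG: 48 h dosing, 0.5% DMSO, highest level 100 uM. GADD45G expression by qRT-PCR, normalised to endogenous controls; bidirectional fit to DMSO.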

[12] = read-out: Glutamate-cysteine ligase regulatory (GCLM), GCLM (gene 2730); test: LTEA_HepaRG_GCLM: Life Technologies and Expression Analysis (LTEA) Assay for Glutamate-cysteine ligase regulatory (GCLM) using HepaRG (AID 2283500)
Method in brief: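 Differentiated HepaRG cells exposed 48 h in serum-free induction medium to eight half-log concentrations up to 100 uM (0.5% DMSO). GCLM mRNA by TaqMan qRT-PCR, normalized to ACTB, GAPDH and POLR2A; bidirectional fit versus DMSO.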

[13] = read-out: Glutathione S-transferase M3 (GSTM3), GSTM3 (gene 2947); test: LTEA_HepaRG_GSTM3: Life Technologies and Expression Analysis (LTEA) Assay for Glutathione S-transferase M3 (GSTM3) using HepaRG (AID 2283501)
Method in brief: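 Expression of GSTM3 is determined by qRT-PCR in human liver HepaRG cells treated 48 h with an 8-point half-log range from 100 uM in 0.5% DMSO.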

[14] = read-out: Heat shock 70 kDa protein 1 (HSPA1A), gene 3303; test: LTEA_HepaRG_HSPA1A: Life Technologies and Expression Analysis (LTEA) Assay for Heat shock 70 kDa protein 1 (HSPA1A) using HepaRG (AID 2283502)
Method in brief: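 Human HepaRG cells in serum-free induction medium were exposed in duplicate for 48 h to 8 half-log concentrations, highest 100 uM, in 0.5% DMSO. HSPA1A mRNA read by TaqMan qRT-PCR, normalized to ACTB, GAPDH, POLR2A, fitted bidirectionally against DMSO.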

[15] = read-out: Hypoxia-inducible factor 1-alpha (Homo sapiens) (UniProt Q16665); test: LTEA_HepaRG_HIF1A: Life Technologies and Expression Analysis (LTEA) Assay for Hypoxia-inducible factor 1 (HIF1A) Trancription factor using HepaRG (AID 2283503)
Method in brief: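 Differentiated HepaRG cells in serum-free induction medium exposed 48 h, in duplicate, to 8-point half-log series from 100 uM in 0.5% DMSO. HIF1A mRNA measured by TaqMan qRT-PCR, normalized to ACTB/GAPDH/POLR2A, fitted bidirectionally versus DMSO.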

[16] = read-out: 3-Hydroxy-3-Methylglutaryl-CoA Synthase 2 (HMGCS2), HMGCS2 (gene 3158); test: LTEA_HepaRG_HMGCS2: Life Technologies and Expression Analysis (LTEA) Assay for 3-Hydroxy-3-Methylglutaryl-CoA Synthase 2 (HMGCS2) using HepaRG (AID 2283504)
Method in brief: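 This steatosis marker was read as HMGCS2 mRNA change in HepaRG cells treated 48 h with up to 100 uM chemical. Normalisation used housekeeping genes; activity in either direction was fitted relative to 0.5% DMSO vehicle.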

HGF (gene 3082) = test: LTEA_HepaRG_HGF: Life Technologies and Expression Analysis (LTEA) Assay for Hepatocyte Growth Facto (HGF) using HepaRG (AID 2283505)
Method in brief: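 Using HepaRG monolayers kept in 0.5% DMSO, chemicals were tested in duplicate over eight half-log concentrations from 100 uM for 48 h. Endpoint: HGF mRNA change relative to DMSO, normalized to ACTB/GAPDH/POLR2A.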

[17] = read-out: Insulin Like Growth Factor 1 (IGF1), IGF1 (gene 3479); test: LTEA_HepaRG_IGF1: Life Technologies and Expression Analysis (LTEA) Assay for Insulin Like Growth Factor 1 (IGF1) using HepaRG (AID 2283506)
Method in brief: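 Differentiated HepaRG cells in serum-free induction medium, exposed 48 h in duplicate to 8 half-log concentrations up to 100 uM in 0.5% DMSO. IGF1 mRNA by Fluidigm qRT-PCR, normalised to ACTB, GAPDH and POLR2A.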

[18] = read-out: Intercellular Adhesion Molecule 1 (ICAM1), ICAM1 (gene 3383); test: LTEA_HepaRG_ICAM1: Life Technologies and Expression Analysis (LTEA) Assay for Intercellular Adhesion Molecule 1 (ICAM1) using HepaRG (AID 2283507)
Method in brief: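 Using the human liver line HepaRG, compounds are tested in duplicate over 48 h at concentrations up to 100 uM. Expression is determined by TaqMan qRT-PCR, normalized to endogenous controls, and analysed relative to 0.5% DMSO vehicle.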

Measured: AC50

Chain of Hypoxia-inducible factor 1-alpha (Homo sapiens) (Q16665 whole entry, looked up): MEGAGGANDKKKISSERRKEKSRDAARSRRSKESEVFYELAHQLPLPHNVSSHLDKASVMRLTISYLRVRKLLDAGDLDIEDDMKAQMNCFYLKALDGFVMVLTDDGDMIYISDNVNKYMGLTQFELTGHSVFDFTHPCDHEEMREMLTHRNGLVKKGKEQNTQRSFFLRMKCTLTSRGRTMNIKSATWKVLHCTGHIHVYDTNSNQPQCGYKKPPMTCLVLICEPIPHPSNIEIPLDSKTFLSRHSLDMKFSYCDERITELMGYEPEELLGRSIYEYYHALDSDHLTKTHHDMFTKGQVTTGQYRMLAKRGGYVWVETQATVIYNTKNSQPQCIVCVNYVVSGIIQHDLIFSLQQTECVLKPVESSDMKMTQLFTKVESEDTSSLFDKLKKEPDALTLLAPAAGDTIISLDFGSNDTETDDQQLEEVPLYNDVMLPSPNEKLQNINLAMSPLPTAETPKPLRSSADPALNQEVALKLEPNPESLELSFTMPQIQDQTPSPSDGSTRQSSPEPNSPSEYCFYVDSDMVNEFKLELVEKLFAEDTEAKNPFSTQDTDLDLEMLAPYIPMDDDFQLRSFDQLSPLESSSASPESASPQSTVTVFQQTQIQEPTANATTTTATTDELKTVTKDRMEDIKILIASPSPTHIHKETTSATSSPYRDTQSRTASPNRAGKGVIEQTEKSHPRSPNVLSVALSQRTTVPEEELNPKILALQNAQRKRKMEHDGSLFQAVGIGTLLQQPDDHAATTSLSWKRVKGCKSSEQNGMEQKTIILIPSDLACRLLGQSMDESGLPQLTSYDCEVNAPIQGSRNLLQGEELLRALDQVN
Chain of Cytochrome P450 3A7 (Homo sapiens) (P24462 whole entry, looked up): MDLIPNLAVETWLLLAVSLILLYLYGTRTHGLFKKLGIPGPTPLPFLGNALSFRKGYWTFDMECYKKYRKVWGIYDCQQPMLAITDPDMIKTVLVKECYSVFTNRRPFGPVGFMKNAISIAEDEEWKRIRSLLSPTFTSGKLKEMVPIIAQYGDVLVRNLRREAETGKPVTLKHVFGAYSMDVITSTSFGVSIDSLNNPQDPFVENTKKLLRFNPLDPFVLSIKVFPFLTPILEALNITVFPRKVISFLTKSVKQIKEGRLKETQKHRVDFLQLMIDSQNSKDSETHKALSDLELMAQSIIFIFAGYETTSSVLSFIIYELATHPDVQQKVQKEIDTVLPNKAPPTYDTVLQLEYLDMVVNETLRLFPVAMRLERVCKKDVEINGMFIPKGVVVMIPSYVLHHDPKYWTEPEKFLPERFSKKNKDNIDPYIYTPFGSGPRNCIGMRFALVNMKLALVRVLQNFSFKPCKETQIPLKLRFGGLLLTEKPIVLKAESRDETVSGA

CC/C(=C(\c1ccccc1)c1ccc(OCCN(C)C)cc1)c1ccccc1
inactive: [2] | [3] | [5] | CYP3A5 (gene 1577) | [8] | [9] | [10] | [11] | [13] | [15] | [16] | HGF (gene 3082) | [17]
active: [1] 64.7 µM and 72.2 µM | [3] 73.6 µM | [4] 81.4 µM and 50 µM | CYP3A5 (gene 1577) 86.7 µM | [6] 60 µM and 70.9 µM | [7] 14.5 µM and 20.7 µM | [9] 70.2 µM | [11] 90.5 µM | [12] 74 µM and 50 µM | [14] 74.8 µM and 76.4 µM | [15] 82 µM | [16] 66 µM | [17] 84.6 µM | [18] 85.1 µM and 99.2 µM

C[C@]12CC[C@@H]3c4ccc(O)cc4CC[C@H]3[C@@H]1CC[C@@H]2O
active: CYP3A5 (gene 1577) 50 µM | [6] 29 µM | [7] 50 µM | [17] 31.2 µM
not listed: [5] | [15]
inactive: all other assays above

CCCCOCCOCCO
inactive: all assays above

C#C[C@]1(O)CC[C@H]2[C@@H]3CCc4cc(O)ccc4[C@H]3CC[C@@]21C
not listed: [12]
inactive: all other assays above
